Most compounds without a hit are left out; they make up all but 3.3% or so of the library.
NOD2-RIPK2 inh – NOD2-RIPK2 binding disruptors in cells, primary screen, fluorescence, CHO cells, BLA complementation | inhibition, % at 4.98 µM | CCF4 ratio | AID 624267, 2012 | actives 0.38% (n = 360,000); in the data active means inhibition above about 21%;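 further: 0% = vehicle only and 100% = reference blocker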
ABHD5 PLIN5 PPI – ABHD5-PLIN5 interaction inhibitors, primary screen, cell lysate, split luciferase complementation, luminescence; Split G. princeps luciferase complementation, 4 h; inhibition, % at 4 µM; actives 0.78% (n = 360,000); AID 602281, 2012;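 active means inhibition above the mean inhibition across every tested compound plus 3 SD, cut at about 22% in these data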;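 further: 0% = DMSO only wells and the 100% control is not disclosed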
TLR4 MyD88 comp – inhibitors of TLR4-MyD88 association in cells, primary screen, cell-based, HeLa CL3-4, BLA complementation, FRET ratio. Toll-like receptor 4 (Homo sapiens) + Myeloid differentiation primary response protein …. HeLa CL3-4 TLR4/MyD88 BLA complementation. inhibition, % at 8.4 µM. actives 0.18% (n = 200,000); in the data active means inhibition above about 25%;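 further: 0% = vehicle and 100% = reference inhibitor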
Target sequence (O00206 whole entry, looked up): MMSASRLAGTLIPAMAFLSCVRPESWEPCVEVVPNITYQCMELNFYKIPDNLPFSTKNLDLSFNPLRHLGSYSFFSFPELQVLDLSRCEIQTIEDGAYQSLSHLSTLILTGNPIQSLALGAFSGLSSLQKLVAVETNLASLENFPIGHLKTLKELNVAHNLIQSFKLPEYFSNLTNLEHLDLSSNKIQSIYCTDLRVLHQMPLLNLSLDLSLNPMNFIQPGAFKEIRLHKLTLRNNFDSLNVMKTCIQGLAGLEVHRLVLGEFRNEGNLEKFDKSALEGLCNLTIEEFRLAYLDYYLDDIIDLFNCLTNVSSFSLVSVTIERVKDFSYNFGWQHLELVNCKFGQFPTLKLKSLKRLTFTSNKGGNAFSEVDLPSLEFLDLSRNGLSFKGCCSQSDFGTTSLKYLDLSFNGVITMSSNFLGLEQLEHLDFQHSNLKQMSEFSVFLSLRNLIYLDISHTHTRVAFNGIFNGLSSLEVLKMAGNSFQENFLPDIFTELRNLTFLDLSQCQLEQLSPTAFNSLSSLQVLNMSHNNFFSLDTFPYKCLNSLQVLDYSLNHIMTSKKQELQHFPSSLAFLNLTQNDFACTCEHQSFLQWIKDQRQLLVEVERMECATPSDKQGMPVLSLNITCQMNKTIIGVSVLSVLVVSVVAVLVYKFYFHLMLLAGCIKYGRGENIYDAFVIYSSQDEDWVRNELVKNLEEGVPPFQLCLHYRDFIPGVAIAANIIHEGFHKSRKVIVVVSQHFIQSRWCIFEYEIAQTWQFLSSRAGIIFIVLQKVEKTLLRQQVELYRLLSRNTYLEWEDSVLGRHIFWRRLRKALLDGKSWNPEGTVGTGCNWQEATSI
Target sequence (Q99836 whole entry, looked up): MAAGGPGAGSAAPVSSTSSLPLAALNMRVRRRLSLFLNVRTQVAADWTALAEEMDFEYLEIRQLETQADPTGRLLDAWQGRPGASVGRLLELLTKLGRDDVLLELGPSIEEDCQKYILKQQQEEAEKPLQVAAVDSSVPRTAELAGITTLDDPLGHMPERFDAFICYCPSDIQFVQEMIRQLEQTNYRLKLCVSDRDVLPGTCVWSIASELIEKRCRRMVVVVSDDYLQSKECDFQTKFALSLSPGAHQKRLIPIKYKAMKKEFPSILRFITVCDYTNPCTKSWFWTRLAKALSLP
PRMT1 FP inh – PRMT1 methyltransferase inhibitors, primary screen, biochemical, fluorescence polarization | Protein arginine N-methyltransferase 1 (Homo sapiens), Q99873 | recombinant PRMT1, activity-based probe fluorescence polarization | inhibition, % at 2.79 µM | actives 1.3% (n = 370,000) | AID 652257, 2013;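 active means inhibition above about 21% made by adding two undisclosed values, limit read from the data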
TLR9-MyD88 block – inhibitors of TLR9-MyD88 association in cells, primary screen, cell-based, CHO, BLA complementation, fluorescence; Toll-like receptor 9 (Homo sapiens) + Myeloid differentiation primary response protein …; CCF4 FRET ratio; inhibition, % at 4.98 µM; actives 0.21% (n = 340,000); AID 504734, 2011;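 active means inhibition above the mean over all tested compounds plus 3 SD, cut at about 21% in these data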;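 further: 0% = DMSO only wells and 100% = clavulanate BLA inhibitor control wells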
rCAG RNA binder – binders of r(CAG) RNA repeats, primary screen, biochemical, fluorescence. r(CAG) RNA repeat, TO-PRO-1 dye displacement fluorescence. AID 651821, 2012. inhibition, % at 3 µM. actives 1.3% (n = 370,000);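 active means inhibition above the plate cutoff, the mean of all test compounds on that plate plus 3 SD, cut at about 35% in these data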;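 further: 0% = DMSO alone and 100% = 100 µM mitoxantrone as full dye displacement; higher means more dye released from RNA so lower well fluorescence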
rCAG bind conf – small molecules binding CAG repeat RNA – biochemical, fluorescence, confirmation. shares compounds with rCAG RNA binder. r(CAG) RNA repeat, TO-PRO-1 dye displacement fluorescence. inhibition, % at 3 µM. actives 70% (n = 4,300). AID 652065, 2013;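 active means inhibition above a per-plate cutoff, the mean inhibition of sample wells plus 3 SD, cut at about 35% in these data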;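 further: loss of TO-PRO-1 fluorescence as compound displaces dye from 1x1 AA loop RNA; 0% = DMSO only wells and 100% = 100 µM mitoxantrone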
DNA CAG counter – displacement of TO-PRO-1 from CAG DNA duplex, counter-screen for rCAG RNA repeat binder project, biochemical, fluorescence, TO-PRO-1 dye, d(CAG) DNA oligo. actives 94% (n = 4,300). shares compounds with rCAG RNA binder. inhibition, % at 3 µM. d(CAG) DNA oligo TO-PRO-1 dye displacement;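 active means inhibition above its plate's cutoff, the mean test-well inhibition plus 3 SD, cut at about 4.8% in these data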;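 further: 0% = DNA dye mix with DMSO and 100% = 100 µM mitoxantrone; hits displace the dye from DNA and so lower well fluorescence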
* hit, by the source's call.

What do the screens show for `O=S(=O)(O)c1ccc(N2N=C(c3ccccc3)CC2c2ccccc2)cc1` (centres undefined)?
NOD2-RIPK2 inh: -1; ABHD5 PLIN5 PPI: 7; TLR4 MyD88 comp: -1; PRMT1 FP inh: 3; TLR9-MyD88 block: 13; rCAG RNA binder: 79*; rCAG bind conf: 56*; DNA CAG counter: 19*

What do the screens show for `COc1ccc(NC(=O)C2CC(=O)N/C(=N/N=C/c3ccccc3)S2)cc1` (centres undefined)?
NOD2-RIPK2 inh: 2; ABHD5 PLIN5 PPI: 5; PRMT1 FP inh: 1; TLR9-MyD88 block: 0; rCAG RNA binder: 3

Results for COc1ccc(NC(=O)CN(C)C(=O)C2(c3ccccc3)CCCC2)cc1 ?
NOD2-RIPK2 inh: -4; ABHD5 PLIN5 PPI: -1; PRMT1 FP inh: 4; TLR9-MyD88 block: 6; rCAG RNA binder: 2

Results for CC(C)Cn1c(C23CC4CC(CC(C4)C2)C3)n[nH]c1=S ?
NOD2-RIPK2 inh: 9; ABHD5 PLIN5 PPI: -8; PRMT1 FP inh: 5; TLR9-MyD88 block: 2; rCAG RNA binder: -1

How did CCC(Sc1nc(-c2ccccc2)c(C#N)c(=O)[nH]1)C(=O)Nc1nnc(C)s1 (centres undefined) do in these assays?
NOD2-RIPK2 inh: -4; ABHD5 PLIN5 PPI: 7; TLR4 MyD88 comp: -4; PRMT1 FP inh: -3; TLR9-MyD88 block: -5; rCAG RNA binder: 44*; rCAG bind conf: 43*; DNA CAG counter: 12*

How did CC(C)C[C@@H](C(=O)N[C@@H](C(=O)O)c1ccccc1)N1C(=O)N2CCc3c([nH]c4ccccc34)[C@@]2(C)C1=O do in these assays?
NOD2-RIPK2 inh: -27; ABHD5 PLIN5 PPI: -3; PRMT1 FP inh: -1; TLR9-MyD88 block: -8; rCAG RNA binder: 43*; rCAG bind conf: 43*; DNA CAG counter: 12*

Results for CCOc1ccc(NCCC(O)c2ccc(F)cc2)cc1 (centres undefined) ?
NOD2-RIPK2 inh: -7; ABHD5 PLIN5 PPI: -4; PRMT1 FP inh: 3; TLR9-MyD88 block: 13; rCAG RNA binder: -3

Results for Cc1[nH]c2ccccc2c1N=Nc1ccccc1C(=O)O ?
NOD2-RIPK2 inh: -6; ABHD5 PLIN5 PPI: -2; TLR4 MyD88 comp: -5; PRMT1 FP inh: 9; TLR9-MyD88 block: -5; rCAG RNA binder: 53*; rCAG bind conf: 19; DNA CAG counter: 5.7*

How did CCn1c(C(C#N)/C(=N\S(=O)(=O)c2cccs2)c2ccccc2)nc2ccccc21 (centres undefined) do in these assays?
NOD2-RIPK2 inh: -4; ABHD5 PLIN5 PPI: -1; TLR4 MyD88 comp: 6; PRMT1 FP inh: 3; TLR9-MyD88 block: 1; rCAG RNA binder: 37*; rCAG bind conf: 32; DNA CAG counter: 7.8*

How did Oc1ccc(Cl)cc1N=Cc1sc2ccccc2c1Cl do in these assays?
NOD2-RIPK2 inh: 4; ABHD5 PLIN5 PPI: -5; TLR4 MyD88 comp: 11; PRMT1 FP inh: 4; TLR9-MyD88 block: -12; rCAG RNA binder: -3

What do the screens show for `COc1ccc(CN(CC2CCC(C(=O)O)CC2)C(=S)Nc2ccc(C)c(Cl)c2)cc1` (centres undefined)?
NOD2-RIPK2 inh: 2; ABHD5 PLIN5 PPI: 2; TLR4 MyD88 comp: -2; PRMT1 FP inh: 6; TLR9-MyD88 block: 9; rCAG RNA binder: 35*; rCAG bind conf: 33; DNA CAG counter: 5.8*
